Calls of active or inactive are those of the source.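 How the source made its calls: active means blocks over 70% of labeled estradiol binding at 10 µM, or over a set limit at 100 nM; inactive means the rest.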
Biological target: Estrogen receptor beta (Homo sapiens) (UniProt Q92731)
Experiment: displacement of fluorescent estrogen from ERbeta – cell-based, Cos7 ERbeta-GFP, flow cytometry, primary screen (AID 1210);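 further: 0% = DMSO vehicle wells and 100% = complete loss of labeled estradiol signal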
Conditions: fluorescent estrogen binding, stronger effect = higher value
[1] = ligand binding inhibition, at 0.1 µM

Chain of Estrogen receptor beta (Homo sapiens) (Q92731 whole entry, looked up): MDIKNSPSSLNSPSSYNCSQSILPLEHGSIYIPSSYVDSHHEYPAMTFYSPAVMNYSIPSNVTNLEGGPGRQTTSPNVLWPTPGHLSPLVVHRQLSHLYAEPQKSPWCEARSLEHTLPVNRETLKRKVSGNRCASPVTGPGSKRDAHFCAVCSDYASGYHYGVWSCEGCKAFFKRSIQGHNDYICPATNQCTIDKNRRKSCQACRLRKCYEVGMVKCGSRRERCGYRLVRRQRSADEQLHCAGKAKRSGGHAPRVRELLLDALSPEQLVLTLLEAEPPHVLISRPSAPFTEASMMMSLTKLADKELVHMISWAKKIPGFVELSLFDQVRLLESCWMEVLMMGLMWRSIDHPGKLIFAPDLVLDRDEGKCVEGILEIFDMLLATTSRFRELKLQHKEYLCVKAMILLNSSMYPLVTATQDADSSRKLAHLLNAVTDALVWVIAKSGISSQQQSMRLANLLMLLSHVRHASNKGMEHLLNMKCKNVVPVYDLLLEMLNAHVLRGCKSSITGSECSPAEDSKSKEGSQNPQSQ

| Compound | inhibition (at 10 µM) | inhibition [1] [%] |
| --- | --- | --- |
| COc1ccc(-c2nnc(SCC(=O)c3cc(C)n(Cc4cccs4)c3C)o2)cc1 | 27% (inactive) | 1 |
| CCN(CC)c1ccc2c(c1)oc(=O)c1c(Cl)cc(=O)oc12 | 33% (inactive) | 18 |
| CCn1c(SCC(=O)c2ccc(O)c(O)c2)nnc1-c1ccccc1OC | 58% (inactive) | 3 |
| Cc1oc2cc(O)ccc2c(=O)c1Oc1ccccc1 | 22% (inactive) | 37 |
| CCOc1cc(N2CCOCC2)c(OCC)cc1NC(=O)c1cc(-c2ccco2)nc2ccccc12 | 47% (inactive) | 48 |
| Cc1cc(C)nc(NC(=O)CSc2nn(C)c(=S)s2)n1 | 6% (inactive) | 20 |
| Cc1ccc(-n2nnnc2SCC(=O)Nc2ccc3c(c2)COC3=O)cc1C | 15% (inactive) | 2 |
| CCOc1ccccc1C1C(C#N)=C(N)Nc2onc(-c3ccccc3)c21 (configuration not stated) | 5% (inactive) | 38 |
| O=C(O)c1ccc2c(c1)[C@@H]1C=CC[C@@H]1[C@H](c1ccccn1)N2 | 0% (inactive) | 25 |
| Cn1c(SCC(=O)Nc2sccc2C#N)nnc1-c1ccccc1 | 12% (inactive) | 13 |
| Cc1cccc(N2CCN(C(=O)c3cc4c(=O)n(C)c5ccccc5c4n3C)CC2)c1C | 46% (inactive) | 27 |
| COc1cccc2sc(Nc3nnc(-c4ccc(F)cc4)o3)nc12 | 33% (inactive) | 17 |
| CCOC(=O)c1c(C)[nH]c(C)c1C(=O)CSc1nnc(-c2cc(OC)c(OC)c(OC)c2)o1 | 69% (inactive) | 7 |
| COc1ccc(C2=NN(C(=O)c3cccnc3)C(c3ccccc3)C2)cc1 (configuration not stated) | 41% (inactive) | 12 |
| NC(=S)n1[nH]c(-c2ccc([N+](=O)[O-])cc2)c(N=Nc2ccc(O)cc2)c1=O | 35% (inactive) | 15 |
| CC(=O)Nc1ccc(N=Cc2nc(-c3ccc(C)cc3)oc2O)cc1 | 68% (inactive) | 56 |
| O=C1C2CC=C(Cl)CC2C(=O)N1CCCCCCN1C(=O)C2CC=C(Cl)CC2C1=O (configuration not stated) | 28% (inactive) | 36 |
| Cc1ccc(-c2nn(-c3ccccc3)cc2CSC(=N)N)cc1 | 38% (inactive) | 33 |
| O=C(O)C1Nc2c(O)cc(Cl)c([N+](=O)[O-])c2C2C=CCC12 (configuration not stated) | 31% (inactive) | 18 |
| O=C(Cc1ccccc1)Nc1ccc2oc(-c3cccnc3)nc2c1 | 65% (inactive) | 20 |
| O=C(Nc1ccc2c(c1)nc1n2CCSC1)c1ccco1 | 57% (inactive) | 31 |

— PubChem BioAssay AID1210 (NMMLSC, 2008)
